According to PubChem BioAssay (EPA / NIEHS):
The source holds several records for some structures; these can differ, active in one and inactive in another. Calls of active or inactive are those of the source. How the source made its calls: active means hit-call score of the fitted dose curve at least 0.9, where 1 is the maximum; inactive means score below 0.9.

Assay: ATG_M_32_CIS: Attagene CIS-FACTORIAL HepG2 Assay for M32 Transcription Factor (Internal Marker) (AID 2282949);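 further: background control marker of the multiplexed CIS panel rather than a real target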
Conditions: HepG2 Attagene cis-factorial M32 reporter, mRNA; actives raise or lower the signal
Description: ATG_CIS is a cell-based, multiplexed-readout assay that uses HepG2, a human liver cell line, with measurements taken at 24 hours after chemical dosing in a 24-well plate.ATG_M_32_CIS is one of 52 assay component(s) measured or calculated from the ATG_CIS assay. It is designed to make measurements of mRNA induction, a form of inducible reporter, as detected with fluorescence intensity signals by Reverse transcription polymerase chain reaction (RT-PCR) and Capillary electrophoresis technology.Data from the assay component ATG_M_32_CIS was analyzed into 1 assay endpoint. This assay endpoint, ATG_M_32_CIS, was analyzed with bidirectional fitting relative to DMSO as the negative control and baseline of activity. Using a type of inducible reporter, measures of mRNA for gain or loss-of-signal activity can be used to understand the background control at the transcription factor-level as they relate to the gene . Furthermore, this assay endpoint can be referred to as a secondary readout, because this assay has produced multiple assay endpoints where this one serves a background control function. To generalize the intended target to other relatable targets, this assay endpoint is annotated to the background measurement intended target family, where the subfamily is internal marker.
Human liver HepG2 cells are transiently transfected with multiple reporter transcription units (MRTUs) in 6-well plates using FuGene 6 reagent (Roche; 3 ml FuGene/1 mg DNA). The MRTU constructs are regulated by a cis-regulating element (promoter). […] A major difference between the CIS and TRANS system is that in CIS activities of endogenous TFs are measured, whereas the TRANS assay evaluates changes in activities of exogenous, chimeric NR-Gal4 proteins. […] At the end of 24 hour incubation, total RNA was isolated using TriZol reagent (Invitrogen). The isolated RNA is then reverse-transcribed using oligo(dT) primer and Mo-MLV reverse transcriptase (Invitrogen) with DNAse I (Ambion) treatment for 30 min. The one-tenth of the produced cDNA was amplified by PCR using Taq DNA polymerase (Invitrogen) and two reporter sequence-specific primers. The PCR products were fluorescently labeled by primer extension with 6-arboxyfluorescein (6-FAM) 5'-labeled reporter sequence-specific primer (2 min at 95 C, 20 s at 68 C and 10 min at 72 C) and these products were digested with 5U of HpaI (New England Biolabs) for 2h at 37 C. The fragments were purified using Qiaquick PCR columns (Qiagen), analyzed on an ABI 3130xL genetic analyzer (Applied Biosystems) with peak positions identified by using a set of X-rhodamine (ROX)-labeled MapMarker1000 molecular weight standards (BioVentures). The raw capillary electrophoresis data was processed using Attagraph software (Attagene).

| SMILES | outcome | AC50 |
| --- | --- | --- |
| CC(C)(C)CC(C)(C)c1ccc(O)c(-n2nc3ccccc3n2)c1 | inactive | – |
| COc1ccc([N+](=O)[O-])cc1N | inactive | – |
| OC1CCCCC1 | inactive | – |
| CC[C@H](C)[C@@H](C(=O)O)n1sc2ccccc2c1=O | inactive | – |
| CCCCCCC(=O)O | inactive | – |
| CCCCC(CC)COC(=O)CCCCC(=O)OCC(CC)CCCC (stereo not given) | inactive | – |
| C#C[C@]1(O)CC[C@H]2[C@@H]3CCC4=CC(=O)CC[C@@H]4[C@H]3CC[C@@]21C | inactive | – |
| OCCC(F)(F)C(F)(F)C(F)(F)C(F)(F)C(F)(F)C(F)(F)C(F)(F)C(F)(F)F | inactive | – |
| CCC(=C(c1ccc(O)cc1)c1ccc(OCCN(C)C)cc1)c1ccccc1 | inactive | – |
| CCCCOCCO | inactive | – |
| CCC(C)(C)C1CCC(O)CC1 (stereo not given) | inactive | – |
| CCCCC[C@H](O)CC(=O)CCc1ccc(O)c(OC)c1 | inactive | – |
| O=C(/C=C/c1ccc(O)cc1)CC(=O)/C=C/c1ccc(O)cc1 | inactive | – |
| CCCCCCCCCCCCCC[N+](C)(C)C | inactive | – |
| CC(C)(C)c1cccc(C(C)(C)C)c1O | inactive | – |
| Cc1oc(-c2ccccc2)nc1CCOc1ccc(C[C@H](Nc2ccccc2C(=O)c2ccccc2)C(=O)O)cc1 | inactive | – |
| O=C1OC2(c3ccccc31)c1cc(Br)c(O)c(Br)c1Oc1c2cc(Br)c(O)c1Br | inactive | – |
| ClC1=C(Cl)C(Cl)(Cl)C(Cl)=C1Cl | inactive | – |
| O=C(O)Cc1cc(I)c(Oc2cc(I)c(O)c(I)c2)c(I)c1 | inactive | 108 µM (active) |
| c1ccc2cc3c(ccc4ccccc43)cc2c1 | inactive | – |

| SMILES | outcome | AC50 |
| --- | --- | --- |
| Cc1cc(CCN2CCN(c3nsc4ccccc34)CC2)cc2c1NC(=O)CC2(C)C | inactive | – |
| CCCCCCCCCCCCCCCS(=O)(=O)Oc1ccccc1 | inactive | – |
| Cc1cc(C)c(O)c(C)c1 | inactive | – |
| CCc1nn(C2CCCCC2)c2cc(C3(C#N)CCC(C(=O)O)CC3)ccc12 (stereo not given) | inactive | – |
| c1ccc2c(c1)Cc1ccccc1-2 | inactive | – |
| CCN(CC)CCNc1ccc(CNC=O)c2sc3ccc(OC)cc3c(=O)c12 | inactive | – |
| CCCCCCCC(=O)O | inactive | – |
| CCCCC(CC)COC(=O)CCCCC(=O)OCc1ccccc1 (stereo not given) | inactive | – |
| CC(C)CCCCCCOC(=O)CCCCC(=O)OCCCCCCC(C)C | inactive | – |
| Cc1ccc(S(=O)(=O)O)c(C)c1 | inactive | – |
| O=C(O)c1ccccc1C(c1ccc(O)cc1)c1ccc(O)cc1 | inactive | – |
| O=C(OCCOCCOC(=O)c1ccccc1)c1ccccc1 | inactive | – |
| O=[N+]([O-])c1ccc(O)cc1 | inactive | – |
| CC(O)C(=O)O (stereo not given) | inactive | – |
| CCOC(=O)CC(O)(CC(=O)OCC)C(=O)OCC | inactive | – |
| NCC(F)(F)C(F)(F)C(F)(F)C(F)(F)C(F)(F)C(F)(F)C(F)(F)F | inactive | – |
| C[C@@H]1C[C@H]2[C@@H]3CCC4=CC(=O)C=C[C@]4(C)[C@@]3(F)[C@@H](O)C[C@]2(C)[C@@]1(O)C(=O)COP(=O)(O)O | inactive | – |
| CC(=O)NC1(c2cccc(F)c2)CCN(CC[C@@]2(c3ccc(Cl)c(Cl)c3)CN(c3ccccc3)C(=O)CO2)CC1 | inactive | – |
| CN1CCN(c2ccccc2/C=C2\SCCN(c3ccc(Cl)c(Cl)c3)C2=O)CC1 | inactive | – |
